# Screens: PubChem, Johns Hopkins Ion Channel Center
# KCNQ2 enhance: potentiators of rat KCNQ2 potassium channel; actives 0.54% (n = 310,000); Potassium voltage-gated channel subfamily KQT member 2 (Rattus norvegicus), O88943; CHO-K1 KCNQ2, FluxOR thallium flux fluorescence; hits give high values; B-score at 10 µM;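 active means fluorescence ratio B-score at least 3 SD of library B-scores, with initial fluorescence B-score within 3 of them, cut at about 5.3 in these data; same plate scores as AID 2156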;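 further: B-score of peak minus minimum over baseline fluorescence ratio after K+ and Tl+ stimulus; positive B-score means potentiation of KCNQ2 with more thallium influx and brighter signal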
# KCNQ2 inh: rat KCNQ2 potassium channel inhibitors, primary screen, cell-based, CHO-K1, FluxOR thallium flux, B-score; Potassium voltage-gated channel subfamily KQT member 2 (Rattus norvegicus), O88943; 20 min; hits give low values; B-score at 10 µM; actives 1.1% (n = 310,000);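 active means fluorescence ratio B-score at most minus 3 library SDs, with starting brightness B-score within 2 library SDs, cut at about -5.5 in these data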
# The depositor's hits bear a star; i = inactive; · = no result shown. Compounds with a hit are over-represented: about 1.6% of the library has one in this group of screens.
SMILES,KCNQ2 enhance,KCNQ2 inh
CCN(C(=O)c1ccc(S(=O)(=O)N2CCC(C)CC2)cc1)C1CCS(=O)(=O)C1 (configuration not stated),·,i
Cn1c(CSc2ncccn2)nnc1SCC(=O)N1CCCC1,-6.3,-6.3*
Cc1ccc(F)cc1NC(=O)CCOc1ccccc1,·,i
COc1ccc(NC2=CC(=O)CC(c3ccccc3)C2)cc1 (configuration not stated),·,i
CCCC(=O)N(C1CC(C)C(C#N)(C#N)C1(C#N)C#N)N(C)C (configuration not stated),11.2*,i
CC(C(=O)Nc1ccccc1Oc1ccccc1)c1ccccc1 (configuration not stated),8.9*,i
O=C(CSc1nc(C(F)(F)F)cc(=O)[nH]1)N1CCCC1,0.05,i
O=C(Nc1ccc(O)cc1C(=O)O)c1cccs1,·,i
CC(=O)NC(=S)Nc1cccc(S(=O)(=O)NC2=NCCC2)c1,0.47,i
COc1ccc(S(=O)(=O)N(C)C)cc1NC(=O)CN1C(=O)NC2(CCCC2)C1=O,·,i
O=C(OCC(=O)N1CCN(C(=O)c2ccco2)CC1)c1cc(-c2cccc(Br)c2)nc2ccccc12,-7.01,-7.01*
CCc1ccc(-c2nc(CN3CCC(C(=O)NCCN(CC)c4ccccc4)CC3)c(C)o2)cc1,-6.52,-6.52*
COc1ccc(/C=N/N2CCN(c3ccccc3OC)CC2)cc1OC,0.01,i
CCOC(=O)C1=C(CNCc2ccccc2Cl)NC(=O)NC1c1cccc([N+](=O)[O-])c1 (configuration not stated),-6.29,-6.29*
O=C(NCc1ccccc1)c1nc(S(=O)(=O)Cc2ccccc2)ncc1Cl,·,i
FC(F)(F)c1cc(C(F)(F)F)c2ccc(N3CCN(c4ccc(Cl)cc4)CC3)nc2n1,1.75,i
CC(=O)Nc1sc2c(c1C(c1ccccn1)N1CCCC1)CCCC2 (configuration not stated),1,i
CN(C(=O)CSc1ncnc2scc(-c3ccccc3)c12)C1CCS(=O)(=O)C1 (configuration not stated),0.37,i
CCc1c(O)cc(=O)n(-c2ccccc2)c1-c1ccccc1,·,i
O=C(CCN1Cc2ccccc2C1)c1ccc2c(c1)OCCO2,-5.9,-5.9*
CCCc1nc2c(ccc3ccccc32)cc1CC,·,i
CCN(CC)S(=O)(=O)c1cccc(NC(=O)COc2ccc(C#N)cc2OC)c1,7.54*,i
CCCCOc1ccc(C(=O)N/C(=C\c2cccc([N+](=O)[O-])c2)C(=O)OC(C)C)cc1,-6.05,-6.05*
CC1CCN(c2cc(C#N)c(C#N)cc2[N+](=O)[O-])CC1,0.25,i
CN(CC(O)COc1ccc(OCC(O)CN(C)C2CCCCC2)cc1)C1CCCCC1 (configuration not stated),0.08,i
SMILES,KCNQ2 enhance,KCNQ2 inh
COC(=O)c1cn(C(=O)c2ccccc2)c2ccccc12,·,i
O=C(c1ccc([N+](=O)[O-])cc1)N1CCN(C(=O)C2CCCCC2)CC1,·,i
CCc1cc2c(=O)oc(-c3ccc(Br)cc3)nc2s1,0.26,i
Cc1ccc(-c2nc3cccnc3s2)cc1NS(=O)(=O)c1ccc2c(c1)CCCC2,-5.98,-5.98*
CCOC(=O)N1CC=C2C(C#N)=C(N)C(C#N)(C#N)[C@H](c3cccs3)C2C1 (some centres not stated),·,i
COc1cccc(/C=N/NC(=O)c2c(-c3ccccc3)noc2C)c1OC,-7.32,-7.32*
O=S(=O)(c1ccccc1Br)N1CCN(c2ncccn2)CC1,·,i
O=c1c2ccccc2c(-c2ccccc2)nn1Cc1c(Cl)cccc1Cl,-5.82,-5.82*
O=C(COc1ccc(Cl)cc1)N(Cc1ccc(F)cc1)C1CCS(=O)(=O)C1 (configuration not stated),·,i
O=c1[nH]cnc2scc(-c3ccc(Br)cc3)c12,0.84,i
Cc1ccc(N(CC2CO2)S(=O)(=O)c2ccc([N+](=O)[O-])cc2)cc1 (configuration not stated),-6.83,-6.83*
O=C(Nc1nc(=S)ss1)c1ccc(Cl)cc1Cl,17.1*,i
O=C(CSc1nc2ccccc2s1)N1c2ccccc2Sc2ccc(Cl)cc21,·,i
O=C(CN(C(=O)c1cc2c(s1)CCC2)C1CCCC1)NCc1cccs1,-7.14,-7.14*
CC12CCC(=O)N1C(C(=O)Nc1nc3ccc(S(C)(=O)=O)cc3s1)CS2 (configuration not stated),0.59,i
Cc1c(C)n(CCN(C)C)c2ccc(C(=O)OCCN(C)C)cc12,2.14,i
O=C(Cc1cccs1)NC(c1ccccc1)c1ccccc1,·,i
Cc1cc(Sc2ncnc(N)c2[N+](=O)[O-])ncn1,-5.87,-5.87*
Cc1nc(N2CCN(c3ccccn3)CC2)c2c(C)c(C(=O)Nc3c(C)cc(Br)cc3C)sc2n1,-7.91,-7.91*
CCN(C(=S)NCc1ccccc1)c1ccccc1,0.54,i
CC(C)N(Cc1nc(-c2ccc(Cl)cc2)no1)C(=O)CCC1CCCC1,-6.15,-6.15*
Cn1c(CNC(=O)CNS(=O)(=O)c2ccc(Cl)cc2)cc(=O)n(C)c1=O,·,i
O=C(NCC(c1ccco1)N1CCc2ccccc2C1)c1cccc(F)c1 (configuration not stated),-5.85,-5.85*
CC(=O)c1ccc(S(=O)(=O)N2CCCc3ccccc32)cc1,·,i
Cc1ccc2c(c1)nnn2C1CCN(C(=O)c2ccccc2F)CC1,·,i
SMILES,KCNQ2 enhance,KCNQ2 inh
Cc1c(CN2CCC(n3nccc3NC(=O)C3CCOC3)CC2)[nH]c2ccccc12 (configuration not stated),0.76,i
CCc1ccc(C2C(C#N)=C(N)OC3=C2C(=O)CCC3)s1 (configuration not stated),1.34,i
CCN(CC(=O)Nc1ccc(NC(C)=O)cc1)C(=O)c1ccccc1SCc1c(C)noc1C,·,i
Cc1ccccc1OCc1nc2ccccc2c(=O)n1/N=C/c1cccc([N+](=O)[O-])c1,-6.19,-6.19*
COc1ccccc1C(=O)NCCC(=O)NCCCSc1ccccc1,·,i
COc1ccccc1CNC(=O)C1CCCN(S(=O)(=O)c2ccc3c(c2)C(C)(C)C(=O)N3C)C1 (configuration not stated),·,i
Cc1cccc(CSc2nc3sc(C)c(C)c3c(=O)n2Cc2ccco2)c1,0.57,i
CCCn1c(NCc2cccc(OC)c2O)nc2ccccc21,·,i
CC(C)(C)c1cc(Cl)ccc1OCCn1ccnc1,0.35,i
CSc1ccccc1NC(=O)CSc1nnc(Cc2ccccc2)o1,0.14,i
CC(C)(C)C(=O)Nc1c2c(nn1-c1ccccc1)CSC2,-8.16,-8.16*
Cc1ccc(S(=O)(=O)n2c(C)nc3ccccc32)cc1,-7.28,-7.28*
NC(=S)NN=C(Cc1ccccc1)Cc1ccccc1,-5.63,-5.63*
COc1ccc(CCC(=O)Nc2ncc(C)s2)cc1,·,i
CC(C)(C)C1CCc2sc(C(=O)NNC(=O)CCl)cc2C1 (configuration not stated),·,i
COCCC1CCCCN1C(=O)c1ccc2nc(Cc3ccccc3F)oc2c1 (configuration not stated),0.54,i
O=C(CSc1nc2ccccc2n1Cc1ccccc1)N/N=C/c1ccccc1C(=O)O,0.51,i
